# Data taken from PubChem BioAssay (EPA / NIEHS).
# Records with an inconclusive call do not appear. The source made the active and inactive calls. How the source made its calls: active means hit-call score of the fitted dose curve at least 0.9, where 1 is the maximum; inconclusive means response in the unintended direction; inactive means score below 0.9.
# Target: chimpanzee Androgen Receptor (AR), AR (gene 747460) (UniProt O97775)
# Experiment: NVS_NR_cAR: NovaScreen (NVS) Nuclear Receptor Binding Assay for chimpanzee Androgen Receptor (AR) (AID 2283346);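 further: a loss of bound radioligand signal versus DMSO counts as binding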
# Experimental: NVS_NR_cAR is a biochemical, single-readout assay that uses extracted gene-proteins from Sf9/Sf21 in a cell-free assay. Measurements were taken 72 hours after chemical dosing in a 96-well plate.NVS_NR_cAR is one of one assay component(s) measured or calculated from the NVS_NR_cAR assay. It is designed to make measurements of radioligand binding, a form of binding reporter, as detected with scintillation counting signals by Lysate-based radiodetection technology.Data from the assay component NVS_NR_cAR was analyzed into 1 assay endpoint. This assay endpoint, NVS_NR_cAR, was analyzed in the positive analysis fitting direction relative to DMSO as the negative control and baseline of activity. Using a type of binding reporter, loss-of-signal activity can be used to understand changes in the binding as they relate to the gene AR. Furthermore, this assay endpoint can be referred to as a primary readout, because the performed assay has only produced 1 assay endpoint. To generalize the intended target to other relatable targets, this assay endpoint is annotated to the nuclear receptor intended target family, where the subfamily is steroidal.
# Binding assays used specific radioligands (tritiated, iodinated) with non-radioactive competitive displacement ligands in agonist or antagonist protocols (as indicated) and various reference compounds and inhibitors to titrate specific binding to receptors and transporters. Most enzyme assays (CYPs, kinases, phosphatases, proteases, HDACs) used recombinant protein and specific substrates (fluorescence mostly, some colorimetric and radioactive) and inhibitors, followed by a biochemical separation of substrate and product. All assays for the biochemical HTS were initially run in duplicate at a single concentration (10 uM for CYP450 assays and 25 uM for all others). […] Each assay was run with positive and negative controls, and concurrent controls on every plate. The follow-up (secondary) screen tested active chemical-pairs in concentration series, as well as a few additional assays not tested in the primary screen, some selected negative inactives, and several cases re-run in the concentration series for confirmatory purposes.
# Chain of chimpanzee Androgen Receptor (AR), AR (gene 747460) (O97775 whole entry, looked up): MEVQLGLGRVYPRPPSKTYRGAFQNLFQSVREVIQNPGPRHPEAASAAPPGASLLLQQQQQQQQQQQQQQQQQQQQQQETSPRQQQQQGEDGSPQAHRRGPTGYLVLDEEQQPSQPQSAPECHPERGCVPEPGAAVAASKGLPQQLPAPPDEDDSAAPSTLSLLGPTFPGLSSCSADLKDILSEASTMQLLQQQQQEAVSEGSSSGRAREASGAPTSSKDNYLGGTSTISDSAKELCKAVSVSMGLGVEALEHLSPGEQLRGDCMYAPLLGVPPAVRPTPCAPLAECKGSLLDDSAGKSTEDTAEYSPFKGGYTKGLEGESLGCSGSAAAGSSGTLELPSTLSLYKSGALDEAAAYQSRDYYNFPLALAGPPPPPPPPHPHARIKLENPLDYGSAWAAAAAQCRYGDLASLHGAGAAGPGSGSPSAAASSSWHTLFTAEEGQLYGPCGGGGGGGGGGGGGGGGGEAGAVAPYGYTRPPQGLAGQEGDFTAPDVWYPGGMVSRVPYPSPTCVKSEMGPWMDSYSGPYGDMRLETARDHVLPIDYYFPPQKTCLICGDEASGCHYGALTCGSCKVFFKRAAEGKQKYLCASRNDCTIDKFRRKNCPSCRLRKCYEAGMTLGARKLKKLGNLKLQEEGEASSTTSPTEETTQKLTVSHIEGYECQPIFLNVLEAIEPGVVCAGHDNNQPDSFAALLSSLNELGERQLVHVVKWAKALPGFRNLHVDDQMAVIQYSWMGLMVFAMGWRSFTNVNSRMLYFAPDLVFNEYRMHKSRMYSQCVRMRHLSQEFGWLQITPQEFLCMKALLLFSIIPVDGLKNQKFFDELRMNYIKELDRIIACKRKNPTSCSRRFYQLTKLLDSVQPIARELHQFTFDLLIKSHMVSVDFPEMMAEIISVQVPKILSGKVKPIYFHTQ
SMILES,AC50,outcome
O=S1(=O)OC(c2cc(Br)c(O)c(Br)c2)(c2cc(Br)c(O)c(Br)c2)c2ccccc21,18.1 µM (active),
Oc1cc(Cl)c(Cl)cc1Cl,,inactive
O=[N+]([O-])c1ccc(Cl)c([N+](=O)[O-])c1,11.9 µM (active),
[Cl][Sn]([c]1ccccc1)([c]1ccccc1)[c]1ccccc1,,inactive
CC(C)=CC1C(C(=O)OCc2cccc(Oc3ccccc3)c2)C1(C)C (configuration not stated),,inactive
Nc1c(Oc2ccccc2)cc(O)c2c1C(=O)c1ccccc1C2=O,,inactive
Nc1ccc(N)cc1,25 µM (active),
O=C1c2ccccc2C(=O)C1C(=O)C(c1ccccc1)c1ccc(Cl)cc1 (configuration not stated),26.4 µM (active),
N#CS,,inactive
Cc1ccc2nc3sc(=O)sc3nc2c1,0.363 µM (active),
Cc1cc(C(C)(C)c2ccc(O)c(C)c2)ccc1O,,inactive
O=C(CCl)Nc1ccccc1,,inactive
OC(Cc1ccccc1Cl)(Cn1cncn1)C1(Cl)CC1 (configuration not stated),,inactive
C#CCOC(=O)/C=C(C)/C=C/CC(C)CCCC(C)C (configuration not stated),,inactive
OC(Cc1ccccc1Cl)(Cn1[nH]cnc1=S)C1(Cl)CC1 (configuration not stated),,inactive
CCC[CH2][Sn]([Cl])([Cl])[CH2]CCC,19.6 µM (active),
O=c1oc2ccccc2c(O)c1C(CC(O)c1ccc(-c2ccc(Br)cc2)cc1)c1ccccc1 (configuration not stated),,inactive
